Experimental data from PubChem BioAssay (NCATS).
Unmarked numbers belong to inactive results. No rule for the calls is given here.

tested on: HIV-1 nucleocapsid protein NCp7 (binding to TG oligonucleotide); assay: HIV Nucleocapsid (AID 346); conditions: HIV-1 NC / fluorescein-TGTGTGTG probe, fluorescence polarization;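 also: potency is for inhibitors that block NC binding and lower polarization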
Procedure: NCGC Assay Overview: HIV-1 nucleocapsid protein (HIV-1 NC) is a small (6.5 kDa) basic zinc-finger protein which participates in packaging of viral genomic RNA. The spacing and metal-chelating residues (3 Cys, 1 His) of the Cys-X2-Cys-X4-His-X4-Cys Zn fingers are conserved among all known retroviruses (J. Med. Chem. 1998, 41, 1371-1381). HIV-1 NC was assayed for its binding to the consensus sequence single-stranded 5'-TGTGTGTG. […] High salt was included to increase the stringency of binding and inhibitor screen. Reducing agents and zinc were present to stabilize the nucleocapsid zinc-finger protein.
NCGC Assay Protocol Summary: Buffer. Hepes pH 7.5, 250mM NaCl, 1uM ZnCl2. 0.004% polyethylene glycol 20000. TCEP (100 uM) and 2-Mercaptoethanol (5 mM), added fresh the day of the experiment. Reagents/Controls. 10 nM TG4xF only in columns 3 and 4 as negative control. 10 nM TG4xF/100 nM HIV-1 NC in columns 1, 2, 5-48. Titration of control compound NSC-13778 (from 20 mM, then 1:2) pin-transferred to column 2. Assay Steps. Two uL of reagents were dispensed to 1536-well Kalypsys black plates. The plates were centrifuged for 1 min at 1000 rpm. Compounds and controls (20 nL) were transferred via Kalypsys PinTool. The plates were incubated for 1 hr at room temperature, and then read on ViewLux (Perkin-Elmer). High-throughput CCD imager using fluorescein polarization filter set and 45 seconds exposure time.
Potency is read from the fitted curve at half-maximal effect.

SMILES | Potency [µM]
CN1CCN(c2ncnc3ccc(-c4ccoc4)cc23)CC1 | > 20
COc1ccc(CNc2nc(-c3ccc(C(=O)N(C)C)cc3)nc3ccccc23)c(OC)c1 | > 20
COc1cccc(Cn2c(=O)c(-c3ccc(Cl)cc3)nc3cnc(N(C)C)nc32)c1 | > 20
COc1ccc2[nH]cc(CCNc3ncncc3-c3cccc(C#N)c3)c2c1 | > 20
COc1cccc(-c2ccc3ncnc(NCc4ccccc4)c3c2)c1 | > 20
O=C(c1cc(C(F)(F)F)cc(C(F)(F)F)c1)N1CCC2(CCCN(Cc3ccccc3)C2)CC1 | > 20
O=C(c1cnccn1)N1CCC2(CCCN(c3ccccc3)C2)CC1 | > 20
O=C(Oc1ccccc1)N1CCC2(CCCN(c3ccc(-c4ccccc4)cc3)C2)CC1 | > 20
Cn1c(=O)cnc2cnc(Oc3ccccc3)nc21 | > 20
Clc1ccccc1-c1nc(N2CCNCC2)c2ccccc2n1 | > 20
COc1ccc(Oc2ncc3ncc(=O)n(C4CC4)c3n2)cc1 | > 20
Cc1cnc(CNc2ccnc(-c3c(C)noc3C)n2)cn1 | > 20
COc1ccc(-c2nc3cnc(N4CCOCC4)nc3n(C)c2=O)cc1 | > 20
COc1ccc(NC(=O)N2CC3(CCNCC3)C2)cc1 | > 20
CN(C)c1ncc2nc(-c3cc(F)cc(F)c3)c(=O)n(Cc3cccs3)c2n1 | > 4
O=c1c(-c2cc(F)cc(F)c2)nc2cnc(N3CCOCC3)nc2n1-c1ccccc1 | > 4
O=c1c(-c2ccc(Cl)cc2)nc2cnc(N3CCOCC3)nc2n1C1CC1 | > 20
CN(Cc1ccco1)c1ncncc1-c1cccnc1 | > 20
COCCn1c(=O)c(-c2cccs2)nc2cnc(Oc3ccc(OC)cc3)nc21 | > 20
CS(=O)(=O)Nc1cccc(-c2cncnc2Nc2ccccc2)c1 | > 20

SMILES | Potency [µM]
COc1ncc2nc(-c3ccc(F)cc3)c(=O)n(-c3ccccc3)c2n1 | > 20
COc1ccc(NC(=O)N2CCCC3(CCN(C(=O)c4ccco4)CC3)C2)cc1 | > 20
CN1CCN(c2nc(-c3cccc(C#N)c3)nc3ccccc23)CC1 | > 20
O=C(Nc1cccc(F)c1)N1CCC2(CCNCC2)CC1 | > 20
COc1ncc2nc(-c3ccc(Cl)cc3)c(=O)n(CCc3ccccc3)c2n1 | > 20
Cc1noc(C)c1-c1nccc(NC2CC2)n1 | > 20
CC(=O)N1CCC2(CCCN(Cc3cc(C(F)(F)F)cc(C(F)(F)F)c3)C2)CC1 | > 20
N#CCCn1c(=O)cnc2cnc(N3CCNCC3)nc21 | > 20
COc1ccc(-n2c(=O)c(C)nc3cnc(OC)nc32)cc1 | > 20
COc1ccccc1CNc1ccnc(-c2ccccc2CN(C)C)n1 | > 20
COc1ccc(-n2c(=O)c(-c3cccs3)nc3cnc(N(C)C)nc32)cc1 | > 4
COc1ccccc1-c1nc(NC2CC2)c2ccccc2n1 | > 20
CNc1ncnc2ccc(-c3ccccc3CN(C)C)cc12 | > 20
O=C(c1cnccn1)N1CCC2(CC1)CN(c1ncccn1)C2 | > 20
COc1ccc2[nH]cc(CCNc3ncncc3-c3c(C)noc3C)c2c1 | > 20
CN1CCN(c2nc(-c3ccc4c(c3)OCO4)nc3ccccc23)CC1 | > 20
COc1ccc(C(=O)N2CCC3(CCCN(C(=O)Nc4cccc(C#N)c4)C3)CC2)cc1 | > 20
O=c1c(CCc2ccccc2)nc2cnc(N3CCOCC3)nc2n1C1CC1 | > 20
CN(C)Cc1ccccc1-c1nc(N(C)Cc2ccco2)c2ccccc2n1 | > 20
O=S(=O)(c1ccccc1)N1CCC[C@@]2(CCN(c3ccccc3)C2)C1 | > 20
